We go through two compounds from ChEMBL document CHEMBL1961873, “Compounds: GSK PKIS; Assays: Nanosyn kinase panel” (2012).

For assay [1], the target named is Protein kinase C gamma type (Homo sapiens) (UniProt P05129). Particulars: at 1 µM.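 Further: each value is an averaged percent inhibition of the enzyme.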
Assay [2] addresses T1, Protein kinase C iota type (Homo sapiens) (UniProt P41743).
T1 sequence (whole entry): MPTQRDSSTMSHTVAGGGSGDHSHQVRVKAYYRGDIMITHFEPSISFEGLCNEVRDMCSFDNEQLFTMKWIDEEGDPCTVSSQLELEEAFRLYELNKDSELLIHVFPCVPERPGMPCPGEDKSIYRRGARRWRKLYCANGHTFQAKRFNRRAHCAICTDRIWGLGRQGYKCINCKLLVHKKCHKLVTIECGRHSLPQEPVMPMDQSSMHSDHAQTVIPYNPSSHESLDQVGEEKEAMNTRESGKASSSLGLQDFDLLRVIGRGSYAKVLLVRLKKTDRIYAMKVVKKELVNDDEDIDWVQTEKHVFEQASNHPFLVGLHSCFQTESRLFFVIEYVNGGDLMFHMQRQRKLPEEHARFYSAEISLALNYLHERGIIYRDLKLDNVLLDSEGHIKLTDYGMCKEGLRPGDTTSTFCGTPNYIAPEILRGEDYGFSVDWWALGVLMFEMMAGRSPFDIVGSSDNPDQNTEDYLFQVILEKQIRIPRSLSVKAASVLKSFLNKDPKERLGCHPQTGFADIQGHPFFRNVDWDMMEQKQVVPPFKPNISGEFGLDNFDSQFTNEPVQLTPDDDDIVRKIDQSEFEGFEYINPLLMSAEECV
Particulars: at 0.1 µM.

In assay [3] the target is T1, Protein kinase C iota type (Homo sapiens). Particulars: at 1 µM.
Assay [4] addresses Protein kinase C theta type (Homo sapiens) (UniProt Q04759). Particulars: at 0.1 µM.
Assay [5] shares this target. Particulars: at 1 µM.
Assay [6] has as its target Protein kinase C beta type (Homo sapiens) (UniProt P05771). Particulars: at 0.1 µM.
The target is the same in assay [7]. Particulars: at 1 µM.
The target in assay [8] is T2, Serine/threonine-protein kinase D1 (Homo sapiens) (UniProt Q15139).
T2 sequence (whole entry): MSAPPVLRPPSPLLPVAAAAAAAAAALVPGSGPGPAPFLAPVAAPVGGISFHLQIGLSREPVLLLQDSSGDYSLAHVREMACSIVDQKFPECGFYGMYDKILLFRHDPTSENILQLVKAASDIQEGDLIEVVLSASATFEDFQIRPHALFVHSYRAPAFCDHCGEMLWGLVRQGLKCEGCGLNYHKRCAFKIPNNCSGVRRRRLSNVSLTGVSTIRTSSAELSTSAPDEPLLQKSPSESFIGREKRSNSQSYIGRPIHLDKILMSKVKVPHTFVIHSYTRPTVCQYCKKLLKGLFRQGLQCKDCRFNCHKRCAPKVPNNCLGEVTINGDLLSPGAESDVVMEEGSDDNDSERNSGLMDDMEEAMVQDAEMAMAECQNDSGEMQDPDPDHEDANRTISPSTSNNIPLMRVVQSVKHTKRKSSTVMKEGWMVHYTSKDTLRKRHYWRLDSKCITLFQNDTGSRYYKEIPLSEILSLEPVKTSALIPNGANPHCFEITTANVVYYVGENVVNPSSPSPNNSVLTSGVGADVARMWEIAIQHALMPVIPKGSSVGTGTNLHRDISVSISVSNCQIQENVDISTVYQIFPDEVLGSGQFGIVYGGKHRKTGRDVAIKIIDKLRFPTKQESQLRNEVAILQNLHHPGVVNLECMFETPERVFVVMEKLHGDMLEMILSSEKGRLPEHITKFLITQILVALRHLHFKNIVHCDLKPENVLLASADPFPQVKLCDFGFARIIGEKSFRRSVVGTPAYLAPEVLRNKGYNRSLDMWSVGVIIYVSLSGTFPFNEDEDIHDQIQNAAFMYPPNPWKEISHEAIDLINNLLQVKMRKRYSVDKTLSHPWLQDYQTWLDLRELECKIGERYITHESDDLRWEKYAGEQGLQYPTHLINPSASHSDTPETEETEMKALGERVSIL
Particulars: at 0.1 µM.

Assay [9] deals with T2, Serine/threonine-protein kinase D1 (Homo sapiens). Particulars: at 1 µM.
The target in assay [10] is T3, Serine/threonine-protein kinase D2 (Homo sapiens) (UniProt Q9BZL6).
T3 sequence (whole entry): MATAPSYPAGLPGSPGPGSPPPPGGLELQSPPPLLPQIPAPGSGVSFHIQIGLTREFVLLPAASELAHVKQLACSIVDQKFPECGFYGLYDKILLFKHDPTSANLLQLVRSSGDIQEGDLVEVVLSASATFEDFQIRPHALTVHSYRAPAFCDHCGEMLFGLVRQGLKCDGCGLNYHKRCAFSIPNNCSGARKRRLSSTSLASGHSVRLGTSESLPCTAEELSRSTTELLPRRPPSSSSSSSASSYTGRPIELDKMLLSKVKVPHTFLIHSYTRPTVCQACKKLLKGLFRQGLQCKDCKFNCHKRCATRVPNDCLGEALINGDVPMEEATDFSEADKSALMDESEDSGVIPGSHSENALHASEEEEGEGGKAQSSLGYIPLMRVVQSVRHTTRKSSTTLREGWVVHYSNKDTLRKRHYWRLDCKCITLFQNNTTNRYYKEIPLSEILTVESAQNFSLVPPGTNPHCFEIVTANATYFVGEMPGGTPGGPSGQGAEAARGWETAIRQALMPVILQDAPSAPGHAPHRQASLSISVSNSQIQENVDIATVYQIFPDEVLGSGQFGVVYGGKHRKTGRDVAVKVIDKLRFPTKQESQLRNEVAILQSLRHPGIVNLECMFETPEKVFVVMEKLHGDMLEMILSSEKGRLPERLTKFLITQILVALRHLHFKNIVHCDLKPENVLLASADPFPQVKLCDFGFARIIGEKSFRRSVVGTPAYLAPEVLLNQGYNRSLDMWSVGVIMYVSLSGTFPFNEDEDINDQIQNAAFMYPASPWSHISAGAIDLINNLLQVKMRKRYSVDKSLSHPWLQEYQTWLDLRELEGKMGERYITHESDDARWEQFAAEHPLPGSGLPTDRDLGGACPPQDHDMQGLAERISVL
Particulars: at 0.1 µM.

The target of assay [11] is T3, Serine/threonine-protein kinase D2 (Homo sapiens). Particulars: at 1 µM.
For assay [12], the target named is T4, Serine/threonine-protein kinase D3 (Homo sapiens) (UniProt O94806).
T4 sequence (whole entry): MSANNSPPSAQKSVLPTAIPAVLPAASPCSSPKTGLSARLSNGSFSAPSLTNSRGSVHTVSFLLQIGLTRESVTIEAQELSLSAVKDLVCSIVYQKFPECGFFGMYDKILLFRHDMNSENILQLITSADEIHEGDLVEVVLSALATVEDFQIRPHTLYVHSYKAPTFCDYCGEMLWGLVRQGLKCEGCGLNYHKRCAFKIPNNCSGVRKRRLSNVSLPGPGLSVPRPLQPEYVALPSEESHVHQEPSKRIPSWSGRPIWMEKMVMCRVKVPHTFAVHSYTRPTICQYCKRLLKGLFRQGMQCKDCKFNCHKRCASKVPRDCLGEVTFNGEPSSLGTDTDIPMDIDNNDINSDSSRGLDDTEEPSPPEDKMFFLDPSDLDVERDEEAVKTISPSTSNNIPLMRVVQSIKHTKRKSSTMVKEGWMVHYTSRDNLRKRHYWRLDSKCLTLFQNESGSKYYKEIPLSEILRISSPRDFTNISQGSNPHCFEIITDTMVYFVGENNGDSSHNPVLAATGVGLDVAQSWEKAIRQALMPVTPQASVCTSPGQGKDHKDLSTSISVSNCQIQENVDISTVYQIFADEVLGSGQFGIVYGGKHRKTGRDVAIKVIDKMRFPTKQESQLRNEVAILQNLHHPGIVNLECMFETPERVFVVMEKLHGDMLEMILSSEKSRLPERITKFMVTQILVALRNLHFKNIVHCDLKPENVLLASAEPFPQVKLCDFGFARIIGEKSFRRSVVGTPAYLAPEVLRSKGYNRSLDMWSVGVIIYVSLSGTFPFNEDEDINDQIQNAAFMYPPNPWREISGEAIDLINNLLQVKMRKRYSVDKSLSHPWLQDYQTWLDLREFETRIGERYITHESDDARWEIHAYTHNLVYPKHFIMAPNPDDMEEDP
Particulars: at 0.1 µM.

For assay [13], the target named is T4, Serine/threonine-protein kinase D3 (Homo sapiens). Particulars: at 1 µM.
Assay [14] has as its target T5, cGMP-dependent protein kinase 1 (Homo sapiens) (UniProt Q13976).
T5 sequence (whole entry): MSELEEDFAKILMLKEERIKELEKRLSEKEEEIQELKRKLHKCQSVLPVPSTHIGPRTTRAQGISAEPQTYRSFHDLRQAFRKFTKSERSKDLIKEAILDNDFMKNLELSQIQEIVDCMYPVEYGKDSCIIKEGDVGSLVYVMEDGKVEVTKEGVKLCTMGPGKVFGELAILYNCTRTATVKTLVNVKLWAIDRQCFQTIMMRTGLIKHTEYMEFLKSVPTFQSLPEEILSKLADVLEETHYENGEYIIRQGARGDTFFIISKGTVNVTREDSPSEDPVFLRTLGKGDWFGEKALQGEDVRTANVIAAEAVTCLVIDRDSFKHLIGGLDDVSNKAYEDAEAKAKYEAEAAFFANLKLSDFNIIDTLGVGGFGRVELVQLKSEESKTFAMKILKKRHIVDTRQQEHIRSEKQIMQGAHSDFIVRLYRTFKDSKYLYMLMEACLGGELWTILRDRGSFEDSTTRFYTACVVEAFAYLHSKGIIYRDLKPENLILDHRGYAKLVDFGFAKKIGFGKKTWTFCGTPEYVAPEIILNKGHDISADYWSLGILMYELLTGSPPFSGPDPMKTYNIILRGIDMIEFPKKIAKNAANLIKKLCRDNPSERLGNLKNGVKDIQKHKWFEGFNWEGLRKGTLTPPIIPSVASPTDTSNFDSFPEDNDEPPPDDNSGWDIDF
Particulars: at 0.1 µM.

Assay [15] deals with T5, cGMP-dependent protein kinase 1 (Homo sapiens). Particulars: at 1 µM.
The target of assay [16] is T6, cGMP-dependent protein kinase 2 (Homo sapiens) (UniProt Q13237).
T6 sequence (whole entry): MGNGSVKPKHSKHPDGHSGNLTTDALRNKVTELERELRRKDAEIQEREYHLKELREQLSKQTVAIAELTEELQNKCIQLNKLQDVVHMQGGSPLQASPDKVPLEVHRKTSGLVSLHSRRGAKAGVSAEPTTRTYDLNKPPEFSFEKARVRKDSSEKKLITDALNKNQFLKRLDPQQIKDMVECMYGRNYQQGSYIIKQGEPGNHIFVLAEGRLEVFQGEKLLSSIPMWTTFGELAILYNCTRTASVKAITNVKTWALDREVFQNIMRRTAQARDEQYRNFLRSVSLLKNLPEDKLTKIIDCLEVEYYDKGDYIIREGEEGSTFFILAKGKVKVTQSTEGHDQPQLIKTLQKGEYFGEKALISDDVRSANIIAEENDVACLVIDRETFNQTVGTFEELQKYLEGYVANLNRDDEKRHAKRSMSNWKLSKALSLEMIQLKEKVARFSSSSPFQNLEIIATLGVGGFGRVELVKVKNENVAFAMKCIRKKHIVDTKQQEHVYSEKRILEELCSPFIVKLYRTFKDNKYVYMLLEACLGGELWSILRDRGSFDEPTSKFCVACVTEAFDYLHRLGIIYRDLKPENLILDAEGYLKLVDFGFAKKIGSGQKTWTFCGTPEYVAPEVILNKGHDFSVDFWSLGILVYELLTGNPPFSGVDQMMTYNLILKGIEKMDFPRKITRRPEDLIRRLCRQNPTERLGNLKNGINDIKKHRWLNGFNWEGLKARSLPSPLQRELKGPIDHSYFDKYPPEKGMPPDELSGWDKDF
Particulars: at 0.1 µM.

Assay [17] has as its target T6, cGMP-dependent protein kinase 2 (Homo sapiens). Particulars: at 1 µM.
Assay [18] concerns the target T7, cAMP-dependent protein kinase catalytic subunit PRKX (Homo sapiens) (UniProt P51817).
T7 sequence (whole entry): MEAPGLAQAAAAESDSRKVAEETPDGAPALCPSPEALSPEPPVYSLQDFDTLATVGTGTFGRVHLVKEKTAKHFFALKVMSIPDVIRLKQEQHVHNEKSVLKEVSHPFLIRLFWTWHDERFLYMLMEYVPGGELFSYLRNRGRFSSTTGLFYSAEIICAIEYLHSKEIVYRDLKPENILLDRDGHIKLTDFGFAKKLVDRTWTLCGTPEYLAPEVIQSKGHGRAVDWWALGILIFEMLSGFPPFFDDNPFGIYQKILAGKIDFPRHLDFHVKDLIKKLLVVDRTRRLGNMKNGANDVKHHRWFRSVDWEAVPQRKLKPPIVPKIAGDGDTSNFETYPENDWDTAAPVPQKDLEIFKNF
Particulars: at 0.1 µM.

Assay [19] has as its target T7, cAMP-dependent protein kinase catalytic subunit PRKX (Homo sapiens). Particulars: at 1 µM.
The target in assay [20] is Rho-associated protein kinase 1 (Homo sapiens) (UniProt Q13464). Particulars: at 0.1 µM.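 Further: values are mean percent inhibition of ROCK1.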
Rho-associated protein kinase 1 (Homo sapiens), sequence (Q13464 2-1354 limits assumed): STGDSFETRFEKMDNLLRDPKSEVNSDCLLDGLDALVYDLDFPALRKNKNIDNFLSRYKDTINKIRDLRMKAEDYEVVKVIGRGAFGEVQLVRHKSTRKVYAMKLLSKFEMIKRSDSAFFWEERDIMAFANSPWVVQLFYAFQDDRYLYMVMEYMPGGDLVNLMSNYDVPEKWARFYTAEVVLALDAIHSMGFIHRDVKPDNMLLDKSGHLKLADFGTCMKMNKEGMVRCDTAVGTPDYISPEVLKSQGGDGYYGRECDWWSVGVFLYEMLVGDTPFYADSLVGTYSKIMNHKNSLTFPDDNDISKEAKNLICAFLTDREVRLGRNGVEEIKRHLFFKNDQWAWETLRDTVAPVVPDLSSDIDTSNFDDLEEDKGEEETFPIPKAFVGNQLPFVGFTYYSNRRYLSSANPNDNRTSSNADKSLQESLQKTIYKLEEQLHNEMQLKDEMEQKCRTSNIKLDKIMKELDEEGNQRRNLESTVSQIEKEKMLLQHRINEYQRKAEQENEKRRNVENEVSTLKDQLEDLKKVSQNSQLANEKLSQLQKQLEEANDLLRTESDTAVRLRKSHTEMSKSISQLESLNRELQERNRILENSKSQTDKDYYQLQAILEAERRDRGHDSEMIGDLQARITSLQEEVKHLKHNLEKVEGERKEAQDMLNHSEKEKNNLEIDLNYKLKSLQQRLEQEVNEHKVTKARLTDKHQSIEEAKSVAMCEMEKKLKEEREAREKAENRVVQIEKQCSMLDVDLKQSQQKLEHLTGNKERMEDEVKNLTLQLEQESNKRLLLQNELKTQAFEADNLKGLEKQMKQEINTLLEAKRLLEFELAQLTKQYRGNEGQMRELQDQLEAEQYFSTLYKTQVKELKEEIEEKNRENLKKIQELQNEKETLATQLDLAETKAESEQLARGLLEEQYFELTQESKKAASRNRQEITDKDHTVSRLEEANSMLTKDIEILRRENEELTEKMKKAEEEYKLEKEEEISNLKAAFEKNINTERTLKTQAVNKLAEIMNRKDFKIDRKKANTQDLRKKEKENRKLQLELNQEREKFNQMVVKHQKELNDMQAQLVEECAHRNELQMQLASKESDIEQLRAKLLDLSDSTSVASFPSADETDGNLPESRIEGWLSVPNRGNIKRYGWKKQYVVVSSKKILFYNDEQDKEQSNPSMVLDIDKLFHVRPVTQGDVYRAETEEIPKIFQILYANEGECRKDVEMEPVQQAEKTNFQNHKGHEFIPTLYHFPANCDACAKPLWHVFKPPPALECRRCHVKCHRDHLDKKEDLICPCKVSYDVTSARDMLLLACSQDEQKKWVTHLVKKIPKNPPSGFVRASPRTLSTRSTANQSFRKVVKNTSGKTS

Protein kinase C beta type (Homo sapiens), sequence (P05771 2-671 limits assumed): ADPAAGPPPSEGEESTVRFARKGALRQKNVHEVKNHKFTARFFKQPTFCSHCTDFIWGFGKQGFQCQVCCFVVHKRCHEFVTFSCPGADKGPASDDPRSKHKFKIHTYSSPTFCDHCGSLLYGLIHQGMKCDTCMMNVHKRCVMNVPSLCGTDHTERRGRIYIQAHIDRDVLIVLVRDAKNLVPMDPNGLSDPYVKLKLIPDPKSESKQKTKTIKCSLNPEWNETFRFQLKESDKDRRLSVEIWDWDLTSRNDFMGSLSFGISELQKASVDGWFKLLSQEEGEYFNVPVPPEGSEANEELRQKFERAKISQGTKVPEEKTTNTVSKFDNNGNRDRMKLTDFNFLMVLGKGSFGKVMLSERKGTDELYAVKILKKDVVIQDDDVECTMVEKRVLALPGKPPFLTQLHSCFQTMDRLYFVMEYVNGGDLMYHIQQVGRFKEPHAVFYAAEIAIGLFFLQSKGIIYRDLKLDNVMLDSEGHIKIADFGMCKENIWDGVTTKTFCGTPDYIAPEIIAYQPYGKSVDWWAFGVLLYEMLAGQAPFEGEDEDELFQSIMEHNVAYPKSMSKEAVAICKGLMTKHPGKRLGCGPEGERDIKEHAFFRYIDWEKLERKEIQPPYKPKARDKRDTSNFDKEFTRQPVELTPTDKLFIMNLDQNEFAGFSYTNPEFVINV
Protein kinase C theta type (Homo sapiens), sequence (Q04759 whole entry, looked up): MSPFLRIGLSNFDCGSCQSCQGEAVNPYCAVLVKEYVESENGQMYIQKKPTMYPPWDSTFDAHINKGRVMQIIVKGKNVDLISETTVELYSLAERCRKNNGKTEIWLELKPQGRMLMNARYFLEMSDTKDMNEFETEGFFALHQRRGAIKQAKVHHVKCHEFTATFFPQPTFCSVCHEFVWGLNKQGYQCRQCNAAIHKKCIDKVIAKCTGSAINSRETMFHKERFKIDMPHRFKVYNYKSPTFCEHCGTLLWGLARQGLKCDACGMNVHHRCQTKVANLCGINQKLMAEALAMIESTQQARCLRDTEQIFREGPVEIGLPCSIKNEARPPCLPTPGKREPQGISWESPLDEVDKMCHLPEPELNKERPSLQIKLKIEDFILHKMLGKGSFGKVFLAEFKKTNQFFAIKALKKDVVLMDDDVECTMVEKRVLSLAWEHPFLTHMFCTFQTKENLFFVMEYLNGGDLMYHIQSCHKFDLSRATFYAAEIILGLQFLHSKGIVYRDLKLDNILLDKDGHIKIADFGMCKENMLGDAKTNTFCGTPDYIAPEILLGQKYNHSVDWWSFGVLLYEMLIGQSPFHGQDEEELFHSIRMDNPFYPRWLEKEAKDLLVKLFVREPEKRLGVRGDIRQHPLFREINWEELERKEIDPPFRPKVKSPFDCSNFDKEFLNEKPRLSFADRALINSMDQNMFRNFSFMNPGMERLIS

As for `Cc1ccc(-c2cc3c(NC(=O)C4CC4)ncnc3o2)cc1`, the inhibition amounted to 2.25% in assay [1]; 2.54% in assay [2]; 2.8% in assay [3]; 2.02% in assay [4]; 1.79% in assay [5]; 5.24% in [6]. Moreover, the inhibition in assay [7] was 0.65%; in [8] it was 3.45%; in assay [9], 6.06%; in assay [10], 4.1%; in assay [11], 6.17%; in assay [12], 5.27%. The inhibition in assay [13] was 7.32%; in [14], 3.82%; in assay [15], 5.54%; in assay [16], 1.95%; in assay [17], 4.28%; in [18] it was 1.05%. Further, the results for the inhibition in [19] and in assay [20] were 0.33% and 1.09%, respectively.

Regarding `COc1c(C(N)=O)cc(-c2ccc(Cl)cc2)cc1-c1ccc(S(N)(=O)=O)cc1`, the inhibition is 4.7% in [1]; 1% in assay [2]; 0.99% in assay [3]; 2.35% in [4]; 3.92% in assay [5]; 1.11% in [6]. Besides, the inhibition in [7] is 3.56%; in [8], 4.74%; in assay [9] it was 5.66%; in assay [10] it was 3.83%; in [11], 1.99%; in assay [12], 4.57%. Besides, the inhibition in [13] was 4.42%; in [14], 4.35%; in [15], 9.49%; in [16], 3.98%; in assay [17], 8.49%; in assay [18], 1.69%. For the same compound, the inhibition turned out to be 3.72% in [19] and 2.98% in [20].

The inhibition is the relative decrease from the control value, in per cent. A higher inhibition goes with a response far below the control.
